# PLAP activator: activates human placental alkaline phosphatase. hit rate 1.2% among 96,000. activation fold at 20 µM. P05187. purified PLAP enzyme, luminescent substrate read-out; stronger effect = higher value; in the data active = activation fold above about 2
# CYP2C9 activ: CYP2C9 (human) activation. P11712. recombinant CYP2C9, luciferin-H conversion, luminescence; stronger effect = higher value; factor 1 = untreated enzyme, 0 = blocked. activation factor at 5 µM. hit rate 1.4% among 96,000. AID 1024;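 active = activation factor of 2 or more for CYP2C9 at a 5 µM dose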;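 note: 0 = sulfaphenazole-blocked wells and 1 = vehicle-only wells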
# Target sequence (P11712 whole entry, looked up): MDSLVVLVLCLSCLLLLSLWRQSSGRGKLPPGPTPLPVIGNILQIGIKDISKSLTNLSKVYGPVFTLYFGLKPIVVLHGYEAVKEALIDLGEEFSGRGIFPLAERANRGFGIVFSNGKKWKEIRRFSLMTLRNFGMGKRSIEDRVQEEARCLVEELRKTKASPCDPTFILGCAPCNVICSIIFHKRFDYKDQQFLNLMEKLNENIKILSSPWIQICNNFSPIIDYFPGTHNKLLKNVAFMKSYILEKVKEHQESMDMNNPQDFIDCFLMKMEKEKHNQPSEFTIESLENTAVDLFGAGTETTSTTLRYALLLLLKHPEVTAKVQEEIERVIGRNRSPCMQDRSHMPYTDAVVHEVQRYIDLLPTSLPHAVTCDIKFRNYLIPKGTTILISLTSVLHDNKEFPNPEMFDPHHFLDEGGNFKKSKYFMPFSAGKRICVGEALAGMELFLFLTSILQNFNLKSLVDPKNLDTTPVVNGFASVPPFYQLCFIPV
# CYP2C19 inh: inhibitors of human CYP2C19 | P33261 | CYP2C19 Supersomes, luciferin-H EGE luminescence, 30 min | inhibition, % at 5 µM | hit rate 21% among 96,000;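 active = CYP2C19 inhibition above a set limit at 5 µM in the primary screen, cut at about 50% in these data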;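 note: plate controls were negative control wells for no effect and 2.5 mM tranylcypromine positive control for full effect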
# CYP2C9 inhib: human CYP2C9 inhibition; P11712; CYP2C9 Supersomes, luciferin-H conversion, luminescence; inhibition, % at 5 µM; hit rate 20% among 96,000;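 active = blocking of liver enzyme CYP2C9 beyond about 50% at 5 µM, limit read from the data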
# CYP2C19 act: increases human CYP2C19 enzyme activity | P33261 | recombinant CYP2C19, luciferin-H EGE luminescence; stronger effect = higher value; 0 = fully inhibited enzyme, 1 = untreated enzyme | activation factor at 5 µM | 96,000 tested, under 10 active;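 active = activation factor of at least 2 at 5 µM in the primary screen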;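 note: 0 = wells with 2.5 mM tranylcypromine and 1 = vehicle-only wells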
# Starred values were filed as active, the others as inactive. Shown are actives, neighbours in structure and some others; about 31% of the full set was active somewhere.
SMILES,PLAP activator,CYP2C9 activ,CYP2C19 inh,CYP2C9 inhib,CYP2C19 act
Cc1nnc(SCC(=O)NCc2ccccc2)[nH]c1=O,0.9,0.8,11,22,0.9
CCC(=O)N1CCc2cc(S(=O)(=O)CCC(=O)O)ccc21,1.1,1,-3,2,1
O=C1CS/C(=C\S(=O)(=O)c2ccc(Cl)cc2)N1,1.6,0.4,26,57*,0.7
O=C(COC(=O)CN1C(=O)c2ccccc2C1=O)Nc1ccc(S(=O)(=O)N2CCCC2)cc1,0.8,0.6,-5,36,1.1
COc1ccc(S(=O)(=O)NNC(=O)c2csc(-n3nc(C)cc3C(F)(F)F)n2)cc1OC,1.1,0.5,14,54*,0.9
N#C/C(=C\c1cccs1)Sc1nc2ccccc2s1,0.7,0.5,96*,50,0
COc1ccc(CNc2nc3ccccc3n2CCN2CCCCC2)c(OC)c1,1.4,0.9,10,8,0.9
COc1cccc(C(C)NC(=O)Nc2cccc(C(F)(F)F)c2)c1 (centres undefined),0.8,0.5,67*,46,0.3
COC(=O)c1cc2n3ccccc3c(C)c(-c3ccccc3)c-2c1C(=O)OC,1.1,0.2,54*,81*,0.5
N#Cc1nc(Cc2cccc3ccccc23)oc1NCCCn1ccnc1,1.8,0,98*,97*,0
O=C(c1ccc(CS(=O)(=O)c2ccc(Br)cc2)o1)N1CCN(c2ccccn2)CC1,1.5,0.3,28,69*,0.7
CCc1sc(-c2c(C#N)c(N)nc3c2CCCCCC3)cc1[N+](=O)[O-],0.9,0.9,2,8,1
CC(=O)c1ccc(OCCCC(=O)OCc2nnc(-c3ccc(Cl)cc3)o2)cc1,1.8,2*,36,-101,0.6
O=C(C1CCC1)N1CCc2cc(S(=O)(=O)N3CCN(c4ccccn4)CC3)ccc21,1.3,0.6,0,40,1
COc1ccc(OCC(=O)Nc2cccc(-c3nc4ccccc4[nH]3)c2)cc1,1.1,0.1,65*,94*,0.4
Cc1[nH]c(=O)[nH]c(=O)c1S(=O)(=O)N1CCN(c2cccc(Cl)c2)CC1,1.1,1,37,5,0.6
COc1ccc(-c2nnc(SCC(=O)N3CCCC(C)C3)o2)c(OC)c1 (centres undefined),1.6,0.8,71*,20,0.3
O=C1c2ccccc2-c2onc3c(Oc4ccccc4)cc(O)c1c23,1.1,0.3,6,68*,0.9
O=C1C2CC=CCC2C(=O)N1c1ncn[nH]1 (centres undefined),2.6*,1,-1,1,1
COC(=O)c1sc(NC(=O)CSc2nncs2)c(C(=O)OC)c1C,1.4,0.3,28,66*,0.7
N#Cc1nc(-c2ccco2)oc1NCc1ccco1,0.8,0.6,16,44,0.8
CSc1ccc(/C=N/n2c(C)cc(C)cc2=O)cc1,0.9,1.2,1,-16,1
COc1ccc2cc(CCNC(=O)C3CCCC3)c(=O)[nH]c2c1,1.1,1.1,-6,-8,1.1
O=C(NCc1ccco1)/C(=C/c1cccnc1)NC(=O)c1cccc(Br)c1,1,1,-4,-1,1
Cc1nc2ccc(S(=O)(=O)NC(C(=O)Nc3nc4ccc(Cl)cc4s3)C(C)C)cc2s1 (centres undefined),1.8,0.1,84*,92*,0.2
SMILES,PLAP activator,CYP2C9 activ,CYP2C19 inh,CYP2C9 inhib,CYP2C19 act
COc1cccc(CNc2ccc3c(c2)CCC3)c1,1,1.1,13,-11,0.9
CC(OC(=O)CCCc1nc2ccccc2s1)C(N)=O (centres undefined),0.9,1.2,16,-18,0.8
Cc1cc(O)c(-c2n[nH]c3c2C(c2cccc(O)c2)N(Cc2cccnc2)C3=O)cc1Cl (centres undefined),1.2,0.3,25,67*,0.8
O=C(NC(Nc1nc2ccccc2s1)(C(F)(F)F)C(F)(F)F)c1ccccc1,0.9,0.1,76*,92*,0.2
O=C(Cn1cc(C(F)(F)F)ccc1=O)N1CCN(S(=O)(=O)c2ccccc2)CC1,1.1,1.2,-10,-23,1.1
CN1CCNC(=O)C1CC(=O)O (centres undefined),1,1.1,-17,-8,1.2

# Screens from PubChem BioAssay.
